From PubChem BioAssay
Calls of active or inactive are those of the source. Unless noted, the rule behind the calls is not given here.

Key:
[1] = system: XIP peptide (Xip251-270) binding; assay: small-molecule binders of XIP peptide, primary screen, biochemical, small-molecule microarray, fluorescence 635/667 nm, 0.1 µg/mL protein (AID 1182); conditions: fluorescent protein binding, 635 nm, higher = more signal, called active from +8 up or from −8 down
[2] = system: XIP peptide (Xip251-270); assay: small-molecule binders of XIP peptide, primary screen, biochemical, small-molecule microarray, fluorescence 635/667 nm, 0.5 µg/mL protein (AID 1183); conditions: small-molecule microarray binding, fluorescence 635 nm; higher = more signal
[3] = Plasmodium falciparum growth inhibition, primary screen, strain 3D7, DAPI fluorescence, 100 nL (AID 1184);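 note: parasites grown inside human red blood cells in medium with human serum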; conditions: P. falciparum 3D7 growth, 3 d, higher = more signal
[4] = molecular target: Homeobox protein Hox-A13 (Mus musculus) (UniProt Q62424); assay: inhibitors of HoxA13-DNA binding, primary screen, biochemical, fluorescence polarization, labeled oligonucleotide (AID 1185); conditions: 15 min, higher = more signal, called active from +8 up or from −8 down
[5] = inhibitors of hydroxyurea-induced Chk1 phosphorylation, primary screen, imaging, HeLa, phospho-Chk1 antibody, percent positive cells (AID 1186); conditions: hydroxyurea-induced phospho-Chk1 immunofluorescence imaging, higher = more signal
[6] = inhibitors of hydroxyurea-induced Chk1 phosphorylation, primary screen, imaging, HeLa, phospho-Chk1 nuclear intensity (AID 1187); conditions: hydroxyurea-induced phospho-Chk1 immunofluorescence imaging, higher = more signal

Homeobox protein Hox-A13 (Mus musculus), sequence (Q62424 whole entry, looked up): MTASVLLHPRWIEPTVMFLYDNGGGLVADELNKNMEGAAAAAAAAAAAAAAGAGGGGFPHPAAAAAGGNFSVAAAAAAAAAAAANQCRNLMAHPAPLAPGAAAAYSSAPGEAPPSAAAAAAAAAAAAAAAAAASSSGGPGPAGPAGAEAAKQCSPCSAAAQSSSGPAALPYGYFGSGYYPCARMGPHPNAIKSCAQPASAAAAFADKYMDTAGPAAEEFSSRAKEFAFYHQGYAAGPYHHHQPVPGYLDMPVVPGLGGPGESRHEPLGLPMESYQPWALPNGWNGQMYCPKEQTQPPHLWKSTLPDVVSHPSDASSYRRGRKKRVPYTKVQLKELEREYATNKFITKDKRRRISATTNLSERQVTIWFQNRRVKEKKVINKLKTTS

| SMILES | composite z-score [1] | composite z-score [2] | z-score [3] | z-score [4] | z-score [5] | z-score [6] |
| --- | --- | --- | --- | --- | --- | --- |
| CCC(CC)C(O)C1C=CC2C(=O)N(C)C(=O)C2N1N1CCCCC1 (stereo unspecified) | 0.865 (inactive) | 0.708 | 0.907 | -6.35 (inactive) | 0.687 (inactive) | 0.562 (inactive) |
| C=CC(CO)NC(=O)OCC1c2ccccc2-c2ccccc21 (stereo unspecified) | 1.62 (inactive) | 0.162 | 1.42 | 0.0393 (inactive) | 0.145 (inactive) | 0.42 (inactive) |
| COCCOC(=O)N1C(=O)[C@@]2(c3cc(C#Cc4ccc(OC)cc4)ccc31)[C@H](C(=O)Nc1nc3ccccc3s1)[C@H]1C(=O)O[C@H](c3ccccc3)[C@H](c3ccccc3)N1[C@@H]2c1ccccc1OCCO | 0.71 (inactive) | 0.594 | -1.96 | 3.56 (inactive) | -0.338 (inactive) | -0.538 (inactive) |
| COC(=O)[C@@]1(Cc2ccc(F)cc2)[C@H]2c3cc(C(=O)N4CCCC4)n(CCO)c3C[C@H]2CN1C(=O)c1ccccc1 | -0.33 (inactive) | 0.676 | -1.26 | -5.44 (inactive) | -0.961 (inactive) | -0.836 (inactive) |
| C=CC[C@@]1(C(=O)N(C)C)N=C(c2ccc(OCCCO)cc2)O[C@@H]1c1ccccc1 | 0.98 (inactive) | 0.425 | -0.76 | -6.79 (inactive) | 0.343 (inactive) | 0.0811 (inactive) |
| CCCCC(O)C1C=CC2C(=O)N(C)C(=O)C2N1Nc1ccccc1 (stereo unspecified) | -0.141 (inactive) | 0.0092 | -0.286 | -4.23 (inactive) | 0.342 (inactive) | -0.0493 (inactive) |
| COCCOC(=O)N1C(=O)[C@@]2(c3cc(C#CCCO)ccc31)[C@H](C(=O)N1CCc3cc(OC)c(OC)cc3C1)[C@H]1C(=O)O[C@H](c3ccccc3)[C@H](c3ccccc3)N1[C@@H]2c1ccccc1OCCO | 0.21 (inactive) | 0.805 | -2.18 | 0.554 (inactive) | 0.0905 (inactive) | 0.534 (inactive) |
| CN(C)CCCNC(=O)[C@@H]1c2ccccc2C(=O)N(C2Cc3ccccc3C2)[C@H]1c1ccc(CO)cc1 | -0.233 (inactive) | 0.677 | -1.09 | 0.84 (inactive) | -0.765 (inactive) | -0.961 (inactive) |
| C=CCC(OC(C)=O)[C@@H]1[C@@H](N(Cc2cc3ccccc3o2)C(=O)c2ccc(-c3ccccc3)cc2)c2cc(OCCCO)ccc2N1C(=O)c1ccc2ccccc2n1 (stereo partly specified) | -0.341 (inactive) | -0.317 | -1.49 | -1.34 (inactive) | -0.203 (inactive) | -0.103 (inactive) |
| CN1C=C(C(=O)OCCS(C)(=O)=O)C(C(=O)OCCS(C)(=O)=O)=CC(CCCO)=CC1c1ccc(CN2CCCC2)cc1 (stereo unspecified) | 0.629 (inactive) | 0.694 | -2.24 | -4.07 (inactive) | 0.266 (inactive) | -0.0538 (inactive) |
| COCCOC(=O)N1C(=O)[C@@]2(c3cc(C#CCCO)ccc31)[C@H](c1ccccc1OCCO)N1[C@H](c3ccccc3)[C@H](c3ccccc3)OC(=O)[C@H]1[C@@H]2C(=O)N1CCc2cc(OC)c(OC)cc2C1 | 0.291 (inactive) | 0.816 | -1.75 | 0.0237 (inactive) | -0.156 (inactive) | 0.0652 (inactive) |
| Cc1ccc(S[C@]2(C(=O)NCCCN(C)C)CC(=O)N(Cc3ccccc3Cl)[C@@H]2c2ccc(CO)cc2I)cc1 | 0.0919 (inactive) | 0.856 | -0.344 | -1.48 (inactive) | -0.0214 (inactive) | 0.0301 (inactive) |
| COc1ccc(CCNC(=O)[C@@H]2c3ccccc3C(=O)N(CC34CC5CC(CC(C5)C3)C4)[C@H]2c2ccc(CO)cc2)cc1 | 1.92 (inactive) | 0.55 | -2.14 | -4.4 (inactive) | -0.0198 (inactive) | 0.432 (inactive) |
| [N-]=[N+]=NCc1ccccc1C[C@]1(C(=O)O)COC(c2ccc(OCCCO)cc2)=N1 | -0.4 (inactive) | 0.264 | 1.24 | -3.85 (inactive) | 0.0203 (inactive) | -0.313 (inactive) |
| CCCC=C(CCC)[C@@H](NS(=O)(=O)c1ccc(Cl)cc1)c1ccccc1 | -0.641 (inactive) | 0.36 | -1.11 | -1.87 (inactive) | 0.081 (inactive) | 0.268 (inactive) |
| NC(=O)NCC#Cc1ccc2c(c1)[C@]1(C(=O)N2)[C@H](C(=O)Nc2nc3ccccc3s2)[C@H]2C(=O)O[C@H](c3ccccc3)[C@H](c3ccccc3)N2[C@@H]1c1ccc(OCCO)cc1 | -0.165 (inactive) | -0.913 | -0.245 | 0.217 (inactive) | 0.287 (inactive) | 0.68 (inactive) |
| C=C(CCCC)C(=O)CC[C@H](OC(=O)c1cccnc1)c1ccc(CO)o1 | 0.437 (inactive) | 0.769 | -0.198 | -5.27 (inactive) | 0.242 (inactive) | 0.136 (inactive) |
| COCCOC(=O)N1C(=O)[C@@]2(c3cc(C#Cc4ccc(OC)cc4)ccc31)[C@H](C(=O)N1CCCCCCC1)[C@H]1C(=O)O[C@H](c3ccccc3)[C@H](c3ccccc3)N1[C@@H]2c1ccccc1OCCO | 1.65 (inactive) | 0.728 | -2.15 | 4.81 (inactive) | -0.0224 (inactive) | 0.504 (inactive) |
| CCCC=C(CCC)[C@@H](NC(=O)c1ccccc1)c1ccc(C(=O)OC)cc1 | -0.0026 (inactive) | 0.222 | -0.891 | -0.72 (inactive) | 0.473 (inactive) | 0.204 (inactive) |
| C=CC[C@]1(C(=O)OC)N=C(c2ccc(OCCCO)cc2)O[C@H]1c1ccccc1N=[N+]=[N-] | 1.61 (inactive) | 0.867 | -2.21 | -3.31 (inactive) | -0.179 (inactive) | 0.059 (inactive) |
| COC(=O)c1ccc([C@H](NC(=O)c2ccccc2)[C@]2(C)C[C@H]2C2CCCCC2)cc1 | -0.317 (inactive) | -0.199 | -0.631 | 3.23 (inactive) | -0.198 (inactive) | -0.123 (inactive) |
| COCCOC(=O)N1C(=O)[C@@]2(c3cc(C#CCC(C(=O)OC)C(=O)OC)ccc31)[C@H](C(N)=O)[C@H]1C(=O)O[C@H](c3ccccc3)[C@H](c3ccccc3)N1[C@@H]2c1ccc(OCCO)cc1 | 0.572 (inactive) | 0.813 | -2.07 | -0.183 (inactive) | -0.153 (inactive) | 0.0973 (inactive) |
| COCC(=C=CC[C@@H](O)c1ccc(OCCO)cc1)C[C@@H](O)COCc1ccccc1 | 0.705 (inactive) | 0.181 | -2.96 | -4.15 (inactive) | -0.252 (inactive) | 0.483 (inactive) |
| CCN(CC)c1ccc(N2CC=CC34O[C@@H]5C=CCOC(=O)[C@@H]5[C@H]3C(=O)N(CCO)[C@@H]4C2=O)cc1 (stereo partly specified) | -0.228 (inactive) | -1.29 | 0.738 | -4.9 (inactive) | -0.52 (inactive) | -0.456 (inactive) |
| C=CCC(OC(C)=O)[C@@H]1[C@@H](N(Cc2cccc3ccccc23)C(=O)c2ccc(C)cc2)c2cc(OCCCO)ccc2N1C(=O)c1ccc2ccccc2n1 (stereo partly specified) | 0.655 (inactive) | -0.165 | -0.344 | -0.702 (inactive) | -0.39 (inactive) | -0.404 (inactive) |
| C=C(COC)/C(=C/C[C@H](OC(=O)c1ccncc1)c1cccc(OCCO)c1)c1cnc2ccccc2c1 | 4.42 (inactive) | 0.823 | -2.72 | -4.94 (inactive) | 0.321 (inactive) | 0.275 (inactive) |
